Screens (PubChem BioAssay)
Sampled rows, rich in hits. Any-hit rate of the full collection: about 16%.
uPA generation: qHTS for Inhibitors of Cell Surface uPA Generation; cell surface uPA generation assay, qHTS; Potency, µM (series often up to 38.3 µM), inactives show top-dose activity change, negative = inhibition, actives largely listed as inhibitors; actives 0.31% (n = 330,000); AID 540303, 2011; active = well fitted inhibition curve with a large enough effect; inconclusive = small, poorly fitted or top-dose-only effect; inactive = no such curve, though single readings can be large or run the other way; tested in mouse RAW 264.7 cells; note: potency is the fitted concentration of half-maximal effect; % is set by controls: 0 for no effect and ±100 for the full control effect; nearly all actives have a fitted effect of over 55% in size
TDP1 block: qHTS Assay for Inhibitors of Tyrosyl-DNA Phosphodiesterase (TDP1); Tyrosyl-DNA phosphodiesterase 1 (Homo sapiens), Q9NUW8; recombinant TDP1, AlphaScreen DNA substrate cleavage; Potency, µM (titrated, usually from 130 µM), for the others: at the highest dose activity change, negative = inhibition, hits mostly inhibitors; actives 0.28% (n = 350,000); note: potency is the fitted concentration of half-maximal effect; % is set by controls: 0 for no effect and ±100 for the full control effect; nearly all actives have a fitted effect of over 40% in size
Target sequence (Q9NUW8 whole entry, looked up): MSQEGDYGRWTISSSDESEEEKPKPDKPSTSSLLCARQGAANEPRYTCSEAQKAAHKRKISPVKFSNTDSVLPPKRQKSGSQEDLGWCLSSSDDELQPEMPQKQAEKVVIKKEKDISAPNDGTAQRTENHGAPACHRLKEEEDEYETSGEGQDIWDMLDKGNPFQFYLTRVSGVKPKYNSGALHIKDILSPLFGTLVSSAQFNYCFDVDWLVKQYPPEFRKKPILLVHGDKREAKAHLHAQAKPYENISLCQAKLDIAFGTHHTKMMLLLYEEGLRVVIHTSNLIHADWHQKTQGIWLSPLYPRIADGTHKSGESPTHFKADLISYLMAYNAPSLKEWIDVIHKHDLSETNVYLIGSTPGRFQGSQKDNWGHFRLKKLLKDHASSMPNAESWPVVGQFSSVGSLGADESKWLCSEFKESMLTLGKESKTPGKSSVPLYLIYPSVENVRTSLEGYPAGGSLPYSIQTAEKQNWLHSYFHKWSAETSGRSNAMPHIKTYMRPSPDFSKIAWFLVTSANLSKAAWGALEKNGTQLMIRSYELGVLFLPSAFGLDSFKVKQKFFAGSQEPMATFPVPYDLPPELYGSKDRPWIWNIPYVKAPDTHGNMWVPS
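Here, a 5' biotin and 3' phosphotyrosine-FITC DNA oligonucleotide reports Tdp1 activity: intact substrate bridges AlphaScreen beads, while cleavage leaves a 3' phosphate and drops signal. All incubations at room temperature.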
DT40 TDP1 no CPT: qHTS for Inhibitors of human tyrosyl-DNA phosphodiesterase 1 (TDP1): qHTS in cells in absence of CPT. actives 15% (n = 420,000). Potency, µM (series often up to 46.2 µM), for the others: at the top dose activity change, negative = growth inhibition, hits mostly inhibitors. DT40 Tdp1-/- hTDP1 cells, no CPT, ATP luminescence, 48 h; note: potency is the fitted concentration of half-maximal effect; % is set by controls: 0 for no effect and ±100 for the full control effect; nearly all actives have a fitted effect of over 55% in size
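Growth kinetics read by CellTiter-Glo luminescence after ≥48 hr at 37 °C. Cells: DT40 Tdp1-/- stably carrying human TDP1, 400 per well, compound exposure in the absence of CPT (DMSO vehicle).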
DT40 TDP1 CPT: qHTS for Inhibitors of human tyrosyl-DNA phosphodiesterase 1 (TDP1): qHTS in cells in presence of CPT | chicken DT40 Tdp1-/-;hTDP1 cells + 20 nM CPT, ATP luminescence, 48 h | Potency, µM (doses to about 46.2 µM), for the others: top-dose activity change, negative = growth inhibition, most hits filed as inhibitors | actives 12% (n = 420,000) | AID 686979, 2013; note: potency is the fitted concentration of half-maximal effect; % is set by controls: 0 for no effect and ±100 for the full control effect; nearly all actives have a fitted effect of over 55% in size
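Cell growth measured by CellTiter-Glo luminescence after a minimum 48 h, 37 C compound exposure with 20 nM CPT in Tdp1-knockout DT40 cells stably expressing hTDP1, seeded 400/well; qHTS titration format.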
miR-21 reporter: qHTS Assay for Modulators of miRNAs and/orActivators of miR-21; HeLa miR-21 FLuc reporter, luciferase, 48 h; Potency, µM (doses to about 38.3 µM), inactives show top-dose activity change, positive = activation, actives largely listed as activators; 340,000 tested, under 10 active;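 note: % of control where 0% means no effect; miR-21 action dims this reporter so a rising signal means less miR-21 action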
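Luminescence from a firefly luciferase reporter carrying a miR-21 binding site downstream, stably expressed under a CMV promoter in HeLa cells that make miR-21 endogenously, reports miRNA modulation after 48 h compound exposure up to approximately 40uM final.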
An asterisk follows results filed as active; [ ] = dose if it differs, or a comment. Unless noted, calls come from the whole dose curve; as a rule, active = well fitted curve in the direction sought with a large enough effect; inconclusive = small, poorly fitted or top-dose-only effect, or another doubt; inactive = no such curve, though single readings can be large; an effect the other way counts as inactive or inconclusive.

Results for CC(C)C(=O)N1CCC(CN=Cc2c(O)n(C3CCCCC3)c(=O)n(C3CCCCC3)c2=O)CC1 ?
uPA generation: 3.1%; TDP1 block: 7.3%; DT40 TDP1 no CPT: 23.1µM*; DT40 TDP1 CPT: inconclusive; miR-21 reporter: 3.8%

What do the screens show for `COC(=O)C1=C(c2c(C)noc2C)C[C@@H]2CC[C@H]1N2C(=O)NCCOc1ccccc1`?
uPA generation: 14.4%; TDP1 block: 0.2%; DT40 TDP1 no CPT: -8.8%; DT40 TDP1 CPT: 10.0%

How did CN1C(=O)C(c2ccc([N+](=O)[O-])cc2[N+](=O)[O-])C(=O)N(C)C1=O do in these assays?
uPA generation: 17.8%; DT40 TDP1 no CPT: 0.5%; DT40 TDP1 CPT: -25.1%; miR-21 reporter: 8.0%

What do the screens show for `CC(O)C1C=CC=CC(=O)OC2CC3OC4C5OC5(C)C(O)CC4(COC(=O)C(O)C(C)CCO1)C2(C)C31CO1` (stereo unspecified)?
uPA generation: -12.0%; DT40 TDP1 no CPT: 0.146µM*; DT40 TDP1 CPT: 0.13µM*

What do the screens show for `c1ccc(-c2nc(N3CCOCC3)s[n+]2-c2ccccc2)cc1`?
uPA generation: 2.1%; TDP1 block: 0.0%; DT40 TDP1 no CPT: inconclusive; DT40 TDP1 CPT: 14.6µM*; miR-21 reporter: -86.3%

Results for Cc1ccc(-c2nc3cc(C)c(Br)c(C)n3c2Cc2cccc(Cl)c2)cc1 ?
DT40 TDP1 no CPT: inconclusive; DT40 TDP1 CPT: -28.9%

Results for Nc1ccccc1-[n+]1c(-c2ccccc2)cc(-c2ccccc2)cc1-c1ccccc1 ?
uPA generation: -4.8%; TDP1 block: 0.0%; DT40 TDP1 no CPT: 5.8µM*; DT40 TDP1 CPT: 6.51µM*; miR-21 reporter: inconclusive

Results for [Cl][In]([Cl])[Cl] ?
TDP1 block: 0.501µM*; DT40 TDP1 no CPT: -9.2%[92.5 µM]; DT40 TDP1 CPT: inconclusive

What do the screens show for `Nc1nnc(Sc2ncccc2[N+](=O)[O-])s1`?
uPA generation: -1.7%; TDP1 block: 2.6%; DT40 TDP1 no CPT: 16.4µM*; DT40 TDP1 CPT: inconclusive; miR-21 reporter: -6.2%

How did Cc1cc(O)c2c3c(c(=O)oc2c1)CCC(C)C3 (stereo unspecified) do in these assays?
uPA generation: -21.8%; TDP1 block: 2.9%; DT40 TDP1 no CPT: 11.6µM*; DT40 TDP1 CPT: 14.6µM*; miR-21 reporter: 7.6%

What do the screens show for `CC1=CC2OC3CC4OC(=O)C=CC=CC(=O)OCCC(C)C(O)C(=O)OCC2(CC1)C4(C)C31CO1` (stereo unspecified)?
uPA generation: -11.3%; DT40 TDP1 no CPT: 0.164µM*; DT40 TDP1 CPT: 0.0231µM*

How did O=C(C(=C1N(Cc2ccc(Cl)nc2)CCN1Cc1ccc(Cl)nc1)[N+](=O)[O-])C(Cl)Cl do in these assays?
uPA generation: 4.8%; DT40 TDP1 no CPT: 16.4µM*; DT40 TDP1 CPT: inconclusive; miR-21 reporter: 3.8%

What do the screens show for `CC1CCOC(=O)C=CC=CC(=O)OC2CC3OC4C5OC5(C)C(O)CC4(COC(=O)C1O)C2(C)C31CO1` (stereo unspecified)?
uPA generation: -12.6%; DT40 TDP1 no CPT: 0.146µM*; DT40 TDP1 CPT: 0.146µM*

How did CCOC(=O)c1ncn2c1CN(C)C(=O)c1c(I)cccc1-2 do in these assays?
DT40 TDP1 no CPT: -9.4%; DT40 TDP1 CPT: -4.5%

What do the screens show for `Cc1ccc(C)c(N2CCN(c3ncnc4onc(C)c34)CC2)c1`?
TDP1 block: 3.2%; DT40 TDP1 no CPT: 13µM*; DT40 TDP1 CPT: inconclusive; miR-21 reporter: inconclusive

Results for Cc1ccc2c(c1)Oc1ccccc1N=C2 ?
DT40 TDP1 no CPT: inconclusive; DT40 TDP1 CPT: -19.3%

How did C[C@]12CCC3C(CC[C@H]4C[C@@H](O)CC[C@]34C)C1C[C@@H](Br)[C@H]2O (stereo partly specified) do in these assays?
TDP1 block: 2.1%

Results for CCOc1cc(C)cc2oc(=O)c3c(c12)CCCC3 ?
uPA generation: 0.5%; DT40 TDP1 no CPT: 6.8%; DT40 TDP1 CPT: -0.3%; miR-21 reporter: 8.3%

What do the screens show for `CN(C)CCN=Cc1c(O)n(C2CCCCCC2)c(=O)[nH]c1=O`?
uPA generation: -6.0%; TDP1 block: 1.0%; DT40 TDP1 no CPT: -1.9%; DT40 TDP1 CPT: -5.8%; miR-21 reporter: 0.6%

How did CCOP(=O)(OCC)C(NC(=O)Cc1ccccc1)C(Cl)(Cl)Cl (stereo unspecified) do in these assays?
TDP1 block: 0.0%; DT40 TDP1 no CPT: 8.3%; DT40 TDP1 CPT: 14.0%; miR-21 reporter: 1.4%

What do the screens show for `CCOP(=O)(OCC)C(NC(=O)Nc1ccc(Cl)c(Cl)c1)c1ccccc1` (stereo unspecified)?
uPA generation: 1.8%; TDP1 block: -0.6%; DT40 TDP1 no CPT: 16.4µM*; DT40 TDP1 CPT: inconclusive; miR-21 reporter: inconclusive

What do the screens show for `Cc1c(N=Cc2c(O)n(C)c(=O)[nH]c2=O)c(=O)n(-c2ccccc2)n1C`?
uPA generation: -0.3%; TDP1 block: -6.3%; DT40 TDP1 no CPT: 2.0%; DT40 TDP1 CPT: 0.1%; miR-21 reporter: -7.1%

Results for [O-]c1ccccc1-[n+]1c(-c2ccccc2)cc(-c2ccccc2)cc1-c1ccccc1 ?
uPA generation: inconclusive; TDP1 block: 4.0%; DT40 TDP1 no CPT: 2.06µM*; DT40 TDP1 CPT: 2.06µM*

Results for CC(C)CCC1(CN2CCCC2=O)C(=O)NC(=O)NC1=O ?
uPA generation: -5.7%; TDP1 block: 3.6%; DT40 TDP1 no CPT: -0.1%; DT40 TDP1 CPT: 0.6%; miR-21 reporter: 3.6%

Results for CC1=CC2OC3CC4OC(=O)C=CC=CC(C(C)O)OCC(O)C5(C)OC5C(=O)OCC2(CC1O)C4(C)C31CO1 (stereo unspecified) ?
uPA generation: -9.6%; DT40 TDP1 no CPT: 0.146µM*; DT40 TDP1 CPT: 0.092µM*

How did CC[C@]1(O)CC(O[C@@H]2CC(N(C)C)C(O)C(C)O2)c2c(cc3c(c2O)C(=O)c2c(O)ccc(O)c2C3=O)C1C(=O)OC (stereo partly specified) do in these assays?
TDP1 block: 9.6%[56.1 µM]; DT40 TDP1 no CPT: 1.3µM*; DT40 TDP1 CPT: 1.46µM*

How did Oc1ccccc1-[n+]1c(-c2ccccc2)cc(-c2ccccc2)cc1-c1ccccc1 do in these assays?
uPA generation: inconclusive; DT40 TDP1 no CPT: 2.31µM*; DT40 TDP1 CPT: 1.3µM*

How did O=C(O)C1C2CCC(O2)C1C(=O)NC1CCCCC1 (stereo unspecified) do in these assays?
uPA generation: -9.8%; TDP1 block: -2.6%; DT40 TDP1 no CPT: 1.6%; DT40 TDP1 CPT: -7.4%; miR-21 reporter: 0.1%
